This is part of a sample that, as a whole, favours compounds with a hit. Of some 83,000 tested, about 20% had one in any assay.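 In brief: 96-well plates, 48 h treatment, single concentration, percent growth endpoint.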 A number with no mark means an inactive call. The source made the active and inactive calls. The calls were made as follows: active = growth percent below 10; inactive = the rest.

The test system of the test is SK-MEL-28 melanoma. The test is described as follows: NCI-60 one-dose screen, 48 h (100 = growth as untreated, 0 = no growth, -100 = all killed). The settings on record: 10 µM unless noted.
`COc1cc(C=O)ccc1OC(=O)c1cc(-c2ccc(C)cc2)n(-c2ccc(S(C)(=O)=O)cc2)n1`: the growth is 113%. In the case of `CC(C)CN1C(=O)/C(=C\C(=O)c2cc3ccccc3oc2=O)c2ccccc21`, the growth was 90.1%. As for `Nc1nc2cc(-c3ccc4ncnc(NCc5ccccc5)c4c3)ccc2o1`, the growth was 10.7%.

On to `Cc1cccc(NCC(=O)N2CCN(c3ncnc4c3cnn4-c3ccccc3)CC2)c1`, for which the growth was 59%. As to `CCCCCCCCCc1ccc(C(=O)Nc2cc(C)ccc2C(=O)OC)cc1`, the growth was 107%. `CCCCNC(=S)Nc1ccc(OCc2nc3ccc(Cl)cc3[nH]2)cc1`: the growth was 45.5%. For `CCC1(OC(=O)c2ccccc2SSCCOC(=O)CCCCC2SCC3NC(=O)NC32)C(=O)OCc2c1cc1n(c2=O)Cc2cc3ccccc3nc2-1` (stereo not given) the value was 96%; for `COc1ccc(/C=C/c2nc3ccccc3c(=O)n2CC(=O)Nc2ccccc2)cc1`, 79.1%; for `COc1ccccc1NC(=O)N/N=C/c1c[nH]c2ccccc12`, 44.2%. As for `Cc1ccc(C2CC(c3ccc(NC(=O)Nc4ccccc4)cc3)=NN2c2ccc(S(C)(=O)=O)cc2)cc1` (stereo not given), the figure is -89.4% (active); as for `CC1=C(C)C(=O)C(NCCN2CCOCC2)=C(Br)C1=O`, 75.4%; as for `CC(=O)C[n+]1cccc2c3ccccc3ccc21`, 95.6%. For the molecule `Cc1nn(-c2ccccc2)c2nc(C)n(CC(=O)N/N=C/c3ccccc3O)c(=O)c12`, the growth was 37.9%. As for `O=C(CSc1nnc(-c2ccc(-c3nc4ccccc4[nH]3)cc2)o1)Nc1ccccc1`, the figure is 36.3%; as for `Cc1cccc(-c2ccccc2Oc2ccc3nnc(Cl)n3n2)c1`, 107%; as for `Oc1cncc(-c2ccc3ncnc(N4CCc5cc(F)c(Cl)cc54)c3c2)c1`, 77.6%.

Consider `CCOc1ccccc1[C@H]1C(C(=O)c2ccc(Cl)cc2)C2(N[C@@H]1c1ccccc1)C(=O)Nc1ccc(Br)cc12` (stereo not given in full), for which the growth was -23.4% (active). In the case of `Cc1ccc2c(c1)/C(=C/C(=O)c1cc3ccccc3oc1=O)C(=O)N2`, the growth was 55.7%. Turning to `Cc1ccc(C(=O)C[n+]2cccc3c4ccccc4ccc32)cc1`, the growth was 44.5%. For `CCCCCCCCc1ccc(C(=O)Nc2ccc(C)c(OP(=O)(O)O)c2)cc1`, the growth is 116%.

(Values after PubChem BioAssay (NCI).)
